Screening data from PubChem.
Sampled rows, rich in hits. Any-hit rate of the full collection: about 2.9%.
D3 antag – antagonists of human D3 dopamine receptor; P35462; D3R cells, DiscoveRx beta-arrestin luminescence, antagonist mode; active compounds read low; max response, negative = inhibition, %; actives 2.5% (n = 360,000); in the data active = max response below about -50%; inconclusive = no clear call, values can overlap the other calls; note: % is set by controls: 0 for no effect and ±100 for the full control effect
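Cells plated overnight at 1500 cells/well, then exposed to library compounds with dopamine controls for 90 minutes at 37 degrees C. DiscoveRx reagent added for 30–60 minutes at room temperature; luminescence read, quantitative HTS format.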
TSHR antag – human thyrotropin receptor antagonism. P16473. actives 0.2% (n = 330,000). TSHR-expressing cells, TSH-stimulated cAMP HTRF, 2 h; active compounds read low. activity change, negative = inhibition, % at 11.5 µM;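 active = activity change below a set negative limit, meaning inhibition stronger than a set level, cut at about -70% in these data; inconclusive = activity change between two set negative limits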; note: % is set by controls: 0 for no effect and ±100 for the full control effect
Target sequence (P16473 whole entry, looked up): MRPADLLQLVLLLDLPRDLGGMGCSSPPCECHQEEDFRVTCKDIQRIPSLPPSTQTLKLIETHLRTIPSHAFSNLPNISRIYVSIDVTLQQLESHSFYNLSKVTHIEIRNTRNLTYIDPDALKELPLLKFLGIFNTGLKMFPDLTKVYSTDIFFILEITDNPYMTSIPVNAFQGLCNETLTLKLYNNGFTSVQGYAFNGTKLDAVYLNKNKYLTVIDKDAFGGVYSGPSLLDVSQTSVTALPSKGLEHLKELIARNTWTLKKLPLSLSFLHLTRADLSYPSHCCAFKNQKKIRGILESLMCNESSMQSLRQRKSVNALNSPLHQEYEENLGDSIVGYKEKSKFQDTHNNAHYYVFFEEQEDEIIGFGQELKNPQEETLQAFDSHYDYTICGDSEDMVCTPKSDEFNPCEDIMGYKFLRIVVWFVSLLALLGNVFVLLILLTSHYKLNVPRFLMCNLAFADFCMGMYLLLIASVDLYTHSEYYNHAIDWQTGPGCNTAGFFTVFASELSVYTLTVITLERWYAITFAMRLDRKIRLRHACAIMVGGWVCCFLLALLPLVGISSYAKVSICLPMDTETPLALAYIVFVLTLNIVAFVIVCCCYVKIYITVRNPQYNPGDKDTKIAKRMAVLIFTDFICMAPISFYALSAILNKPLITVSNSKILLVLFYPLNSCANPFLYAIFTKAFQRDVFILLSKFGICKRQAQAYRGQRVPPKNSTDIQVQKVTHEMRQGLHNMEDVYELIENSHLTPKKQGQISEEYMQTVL
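Freshly harvested TSHR cells receive pin-tooled compound, then EC80 TSH at 4nM final. After 2 hours at 37 deg C, antibody in lysis buffer and cAMP-d2 are added; 30 minutes at ambient temperature precede the HTRF read.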
D3 ag – agonists of human D3 dopamine receptor | P35462 | D3R DiscoveRx beta-arrestin cells, luminescence, 90 min | max activation, % | actives 0.58% (n = 410,000) | AID 652048; in the data active = max activation above about 30%; note: 0% is about no effect
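Agonist mode: compounds and dopamine controls were applied to plated cells for 90 min at 37 degrees C after an overnight attachment at 1500 cells/well. Luminescent read-out followed 30 - 60 minutes at room temperature with DiscoveRx detection reagent.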
B2AR arrestin – agonists driving beta-arrestin recruitment to human beta2-adrenergic receptor; beta-arrestin recruitment to beta2AR, cell-based reporter; Potency, µM (series often up to 46.1 µM), inactives show at the top dose activation, most hits filed as activators; actives 0.02% (n = 330,000); active = well fitted activation curve with a large enough effect; inconclusive = small, poorly fitted or top-dose-only effect;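 note: potency is the fitted concentration of half-maximal effect; 0% = DMSO controls and full agonism = EC100 isoproterenol or metaproterenol; nearly all actives have a fitted effect of over 65% in size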
Numbers without * were called inactive; u = inconclusive; x = not tested or not shown.

SMILES	D3 antag	TSHR antag	D3 ag	B2AR arrestin
Cc1ccc(NC(=O)CSc2nnnn2C)cc1S(=O)(=O)N(C)C	-20	7	-4	-1%
CCc1nnc(NC(=O)CN2CCN(Cc3cccc(Cl)c3)CC2)s1	-52*	27	-15	0%
O=C(/C=C/c1cccc(Cl)c1)c1ccc([N+](=O)[O-])o1	-84*	-81*	-10	0%
Cc1c(NC(=O)c2ccc(F)cc2)c(=O)n(-c2ccccc2)n1C	-16	9	4	0%
Cc1oc(-c2ccccc2)nc1CSc1nnc(C)n2c1cc1sccc12	x	x	-14	x
O=S(=O)(c1ccc(Cl)cc1Cl)n1ccnc1	x	x	1	x
O=C(Nc1c(-c2ccccc2)[nH][nH]c1=O)c1ccccc1	-20	x	-6	x
CCC(C)(C)n1nnnc1C(c1ccccc1OC)N1CCN(C(=O)c2ccco2)CC1 (centres undefined)	1	6	31*	0%
COc1ccc(C=NCC2COc3ccccc3O2)cc1OC (centres undefined)	-51*	11	-27	0%
COc1ccc(S(=O)(=O)N2CCN(C(=O)c3c(C)nn(-c4ccccc4)c3Cl)CC2)cc1	0	0	-15	0%
O=C(NC(=O)N1CCN(c2cccc(Cl)c2)CC1)c1ccc(Cl)cc1	u	-5	-9	0%
NC(N)=NS(=O)(=O)c1ccc(N)cc1	-54*	3	-90	0%
Cc1ccc(C)c(NC(=O)c2nnn(CC(=O)Nc3cccc(C)c3C)c2N)c1	x	x	40*	x
COc1ccc(OC)c(Nc2nc(-c3cccs3)cs2)c1	6	-2	-8	0%
O=C1N(CN2CCC3(CC2)OCCO3)c2ccccc2C12OCCCO2	-13	-1	13	4%
N#C/C(=C/c1ccc(N2CCCCCC2)o1)c1ccc(F)cc1	u	x	-8	x
COc1cc(/C=N/NC(=O)c2cc(-c3cccc(Br)c3)nc3ccccc23)cc(OC)c1O	7	x	32*	x
CCOc1ccc(OCC(=O)c2c(O)c3ccccc3oc2=O)cc1	0	-12	-13	1%
Cc1cccc(NC(=O)CN2C(=O)C3(SCC(=O)N3c3ccccc3)c3ccccc32)c1 (centres undefined)	x	x	-9	x
CCOc1ccc(C(=O)c2cn(CC(=O)Nc3ccc4c(c3)OCCO4)c3ccc(F)cc3c2=O)cc1	x	x	3	x
C=CCc1ccccc1OCCNCCCOC	-102*	-2	-26	-2%
CCc1ccc(-n2c(=O)c3sc4ccccc4c3n(CC(=O)N3CCCC3)c2=O)cc1	x	x	11	x
Cc1ccc(Cc2c(C)nc3nc(SCC(=O)NCCC(C)C)nn3c2C)cc1	x	x	-9	x
O=C(Nc1ccc2c(c1)OCO2)N1CCN(c2ccccc2)CC1	-11	-6	6	0%
NC(=O)c1ccc(Cc2ncc(C(F)(F)F)cc2Cl)s1	0	-10	-2	0%
SMILES	D3 antag	TSHR antag	D3 ag	B2AR arrestin
CCCCc1ccc(S(=O)(=O)NC(=O)C2(C)CCN2C(=O)c2cccc(F)c2)cc1 (centres undefined)	-26	x	-8	x
C=CCOc1cccc(C2/C(=C(/O)c3ccc(Cl)cc3)C(=O)C(=O)N2CCN2CCOCC2)c1 (centres undefined)	-56*	-5	0	0%
O=C(c1cccnc1)N1CCN(CCCc2ccccc2)CC1	5	24	52*	0%
C#CCNC(=O)C1=C[C@H](c2ccc(C(F)(F)F)cc2)[C@@H](CCCO)[C@H](OCC)O1	0	-5	34*	0%
CC1(C)SC(=S)N(/N=C/c2ccccc2)C1N(O)C(=O)Nc1ccc([N+](=O)[O-])cc1 (centres undefined)	-56*	-20	1	0%
COc1ccc(/C=N/n2c(=S)n(C)c3ccccc32)cc1OC	47	-17	63*	0%
Cc1ccc(C2CC(=O)N3CN(Cc4ccco4)CSC3=C2C#N)cc1 (centres undefined)	-59*	9	-1	0%
Cc1ccccc1N1CCN(Cc2c(C#N)c3ccccc3n2C)CC1	-57*	-32	-18	0%
O=C(O)c1ccccc1NS(=O)(=O)c1ccc2c(c1)OCCO2	-16	6	-1	0%
